Measurements reported in PubChem BioAssay AID1159580 (chemical genetic matrix, 2015).
Out of some 5,500 compounds screened, about 2,000 (36%) were called active. Roughly 18% stayed inconclusive and do not appear here. No stated cut-off is given here; in the data, active means normalized growth mostly below about 0.91 (no sharp cut-off); inconclusive means no clear call, values can overlap the other calls; inactive means mostly above about 0.92. The list shows a part of the results.

Test: chemical genetic growth profiling, strain panel (AID 1159580);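 further: tested at 20 µM; growth read once vehicle control cultures reached saturation at 30 °C; 1 = growth at the plate median or of vehicle wells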
Details: S. cerevisiae deletion strains, growth OD

Measured: normalized growth

CC1=NS(=O)(=O)c2cc(Cl)ccc2N1
inactive: locus YAL021C, strain ccr4, stronger effect = lower value 0.919 | locus YAL026C, strain drs2, stronger effect = lower value 0.972 | locus YAL030W, strain snc1, stronger effect = lower value 0.987 | locus YAL040C, strain CLN3, stronger effect = lower value 1 | locus YBL061C, strain skt5, stronger effect = lower value 0.984 | locus YBR009C, strain hhf1, stronger effect = lower value 0.984 | locus YBR023C, strain chs3, stronger effect = lower value 0.971 | locus YBR171W, strain sec66, stronger effect = lower value 0.972 | locus YBR231C, strain swc5, stronger effect = lower value 0.995 | locus YBR279W, strain paf1, stronger effect = lower value 0.952 | locus YCL011C, strain gbp2, stronger effect = lower value 0.985 | locus YCL016C, strain dcc1, stronger effect = lower value 0.976 | locus YCL061C, strain MRC1 (second series), stronger effect = lower value 0.995 | locus YCL069W, strain vba3, stronger effect = lower value 0.967 | locus YCR088W, strain abp1, stronger effect = lower value 0.971 | locus YDL005C, strain med2, stronger effect = lower value 0.972 | locus YDL040C, strain nat1, stronger effect = lower value 0.958 | locus YDR001C, strain nth1, stronger effect = lower value 0.967 | locus YDR069C, strain doa4, stronger effect = lower value 0.937 | locus YDR137W, strain rgp1, stronger effect = lower value 0.957 | locus YDR150W, strain NUM1, stronger effect = lower value 1.01 | locus YDR159W, strain sac3, stronger effect = lower value 0.936 | locus YDR195W, strain ref2 0.899 | locus YDR297W, strain sur2, stronger effect = lower value 0.974 | locus YDR334W, strain swr1, stronger effect = lower value 0.936 | locus YDR335W, strain msn5, stronger effect = lower value 0.971 | locus YDR363W, strain ESC2, stronger effect = lower value 0.973 | locus YDR392W, strain spt3, stronger effect = lower value 0.971 | locus YEL003W, strain gim4, stronger effect = lower value 0.984 | locus YEL037C, strain rad23, stronger effect = lower value 0.944 | locus YEL061C, strain CIN8 (second series), stronger effect = lower value 0.972 | locus YER002W, strain NOP16, stronger effect = lower value 0.999 | locus YER015W, strain faa2, stronger effect = lower value 0.971 | locus YER016W, strain bim1, stronger effect = lower value 0.963 | locus YER111C, strain swi4, stronger effect = lower value 0.99 | locus YER155C, strain BEM2 (second series), stronger effect = lower value 0.994 | locus YFR010W, strain ubp6, stronger effect = lower value 0.946 | locus YGL167C, strain pmr1, stronger effect = lower value 0.95 | locus YGL173C, strain kem1, stronger effect = lower value 0.995 | locus YGL227W, strain vid30, stronger effect = lower value 0.967 | locus YGL240W, strain doc1, stronger effect = lower value 0.953 | locus YGL253W, strain hxk2, stronger effect = lower value 0.951 | locus YGR078C, strain PAC10, stronger effect = lower value 1.01 | locus YHR013C, strain ard1, stronger effect = lower value 0.925 | locus YHR027C, strain rpn1, stronger effect = lower value 0.977 | locus YHR030C, strain SLT2, stronger effect = lower value 0.96 | locus YHR079C, strain IRE1, stronger effect = lower value 0.969 | locus YHR142W, strain chs7, stronger effect = lower value 0.948 | locus YJL092W, strain hpr5, stronger effect = lower value 0.986 | locus YJL095W, strain BCK1 (second series), stronger effect = lower value 0.961 | locus YJL095W, strain BCK1, stronger effect = lower value 0.974 | locus YJL115W, strain asf1, stronger effect = lower value 0.948 | locus YJL129C, strain trk1, stronger effect = lower value 0.975 | locus YJL154C, strain vps35, stronger effect = lower value 0.989 | locus YJL164C, strain tpk1, stronger effect = lower value 0.977 | locus YJL166W, strain qcr8, stronger effect = lower value 0.963 | locus YJL187C, strain SWE1, stronger effect = lower value 0.979 | locus YJR066W, strain TOR1, stronger effect = lower value 0.948 | locus YJR075W, strain HOC1, stronger effect = lower value 0.991 | locus YKL160W, strain elf1, stronger effect = lower value 0.981 | locus YKR026C, strain gcn3, stronger effect = lower value 0.958 | locus YKR091W, strain srl3, stronger effect = lower value 0.969 | locus YLL001W, strain dnm1, stronger effect = lower value 0.969 | locus YLL026W, stronger effect = lower value 0.985 | locus YLL041C, strain sdh2, stronger effect = lower value 0.981 | locus YLR027C, strain aat2, stronger effect = lower value 0.975 | locus YLR113W, strain HOG1, stronger effect = lower value 0.951 | locus YLR221C, strain rsa3, stronger effect = lower value 0.986 | locus YLR258W, strain gsy2, stronger effect = lower value 0.971 | locus YLR262C, strain YPT6 (second series), stronger effect = lower value 0.961 | locus YLR320W, strain mms22, stronger effect = lower value 0.971 | locus YLR342W, strain FKS1, stronger effect = lower value 0.992 | locus YLR357W, strain rsc2, stronger effect = lower value 0.944 | locus YLR370C, strain arc18, stronger effect = lower value 0.963 | locus YLR384C, strain iki3, stronger effect = lower value 0.984 | locus YML120C, strain ndi1, stronger effect = lower value 0.98 | locus YMR058W, strain fet3, stronger effect = lower value 0.97 | locus YMR125W, strain sto1, stronger effect = lower value 0.955 | locus YMR129W, stronger effect = lower value 0.955 | locus YMR205C, strain PFK2, stronger effect = lower value 0.966 | locus YMR231W, strain pep5, stronger effect = lower value 0.963 | locus YMR307W, strain GAS1, stronger effect = lower value 0.993 | locus YNL071W, strain lat1, stronger effect = lower value 0.949 | locus YNL175C, strain NOP13, stronger effect = lower value 1 | locus YNL183C, strain NPR1, stronger effect = lower value 0.906 | locus YNL197C, strain WHI3, stronger effect = lower value 0.996 | locus YNL209W, strain ssb2, stronger effect = lower value 0.979 | locus YNL224C, strain SQS1, stronger effect = lower value 1 | locus YNL248C, strain rpa49, stronger effect = lower value 0.998 | locus YNL322C, strain KRE1 (second series), stronger effect = lower value 0.966 | locus YNL322C, strain KRE1, stronger effect = lower value 0.953 | locus YNR049C, strain mso1, stronger effect = lower value 0.974 | locus YOR001W, strain rrp6, stronger effect = lower value 0.958 | locus YOR070C, strain gyp1, stronger effect = lower value 0.99 | locus YOR080W, strain dia2, stronger effect = lower value 0.942 | locus YOR083W, strain WHI5 (second series), stronger effect = lower value 1.02 | locus YOR083W, strain WHI5, stronger effect = lower value 0.958 | locus YOR106W, strain vam3, stronger effect = lower value 0.983 | locus YOR231W, strain MKK1, stronger effect = lower value 0.978 | locus YOR265W, strain rbl2, stronger effect = lower value 0.975 | locus YOR270C, strain vph1, stronger effect = lower value 0.888 | locus YOR290C, strain snf2, stronger effect = lower value 0.965 | locus YPL051W, strain arl3, stronger effect = lower value 0.994 | locus YPL055C, strain LGE1, stronger effect = lower value 0.987 | locus YPL078C, strain atp4, stronger effect = lower value 0.985 | locus YPL106C, strain sse1, stronger effect = lower value 0.92 | locus YPL240C, strain hsp82, stronger effect = lower value 0.967 | locus YPL241C, strain CIN2, stronger effect = lower value 0.992 | locus YPL256C, strain CLN2, stronger effect = lower value 0.97
